Screens as filed in PubChem.
TGFb SMAD3 inh = qHTS for Inhibitors of TGF-b | HepG2 CAGA-GFP TGF-b/SMAD3 reporter, GFP fluorescence, 18 h; TGF-beta stimulated, 500 pg/mL final | Potency, µM (highest dose often 46.1 µM), without a hit: at the highest dose activity, negative = inhibition, hits mostly inhibitors | actives 1.2% (n = 410,000); further: potency means the concentration at half of the fitted maximal effect; on the % scale 0 is the no-effect control and ±100 the full control effect; nearly all actives have a fitted effect of over 65% in size
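TGF-beta reporter screen: HEPG2 CAGA-GFP, 1% FBS, 500 pg/mL TGF-beta final, 18 h; per-cell GFP summed per well; curves fitted and categorized by class.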
ATXN2 expr inh = Primary qHTS for Inhibitors of ATXN expression; Potency, µM (titrated, usually from 57 µM), inactives show top-dose activity change, negative = inhibition, most hits filed as inhibitors; HEK-293 ATXN2-luciferase reporter, luminescence, 24 h; actives 0.72% (n = 360,000); AID 1745845, 2022; further: potency means the concentration at half of the fitted maximal effect; on the % scale 0 is the no-effect control and ±100 the full control effect; nearly all actives have a fitted effect of over 55% in size
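ATXN2-luciferase reporter cells (luciferase flanked by upstream and downstream ATXN2 gene portions) were treated 24 h at 37 °C with compounds at up to 57 uM. SteadyGlo luminescence gave expression; GF-AFC fluorescence gave viability.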
D3 antag = qHTS of D3 Dopamine Receptor Antagonist: qHTS. D(3) dopamine receptor (Homo sapiens), P35462. AID 652054, 2013. D3R cells, DiscoveRx beta-arrestin luminescence, antagonist mode; hits give low values. max response, negative = inhibition, %. actives 2.5% (n = 360,000); in the data active means max response below about -50%; inconclusive means no clear call, values can overlap the other calls; further: on the % scale 0 is the no-effect control and ±100 the full control effect
Target sequence (P35462 whole entry, looked up): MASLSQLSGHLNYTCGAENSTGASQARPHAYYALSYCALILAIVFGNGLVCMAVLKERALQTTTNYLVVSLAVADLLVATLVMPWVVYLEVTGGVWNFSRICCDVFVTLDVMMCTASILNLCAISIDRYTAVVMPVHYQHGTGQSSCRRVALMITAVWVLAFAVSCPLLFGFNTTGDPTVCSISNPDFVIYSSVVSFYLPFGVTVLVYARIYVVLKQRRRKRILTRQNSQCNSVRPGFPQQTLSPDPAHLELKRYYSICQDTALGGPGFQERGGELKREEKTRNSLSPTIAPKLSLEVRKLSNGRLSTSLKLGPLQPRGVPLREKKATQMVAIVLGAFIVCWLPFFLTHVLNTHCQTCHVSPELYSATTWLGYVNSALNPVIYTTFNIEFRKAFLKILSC
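Cells expressing the human receptor were seeded at 1500 cells/well, incubated overnight at 37 degrees C in 5% CO2, then exposed to library compounds with dopamine controls for 90 minutes at 37 degrees C before luminescent detection.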
DRD3 agonist = qHTS of D3 Dopamine Receptor Agonist: qHTS | max activation, % | actives 0.58% (n = 410,000) | D3R DiscoveRx beta-arrestin cells, luminescence, 90 min; in the data active means max activation above about 30%; further: 0% is about no effect
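Cells at 1500/well, incubated overnight, then treated with pinned compounds (dopamine as control) for 90 min at 37 degrees C. DiscoveRx reagent added for 30 - 60 minutes at room temperature; luminescence read.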
ATXN viability = Viability Counterscreen for Primary qHTS for Inhibitors of ATXN expression | Potency, µM (titrated, usually from 56.7 µM), usual class: cytotoxic | AID 651635, 2014 | S2 cells (HEK-293 line with an ATXN2-luciferase reporter) viability, CellTiter-Fluor protease fluorescence, 24 h | actives 0.49% (n = 400,000); further: potency means the concentration at half of the fitted maximal effect; nearly all actives have a fitted effect of over 40% in size
HepG2 tox-1 = qHTS for Inhibitors of TGF-b: Cytotox Counterscreen. HepG2 CAGA-GFP viability, ATP luminescence, 18 h. Potency, µM (doses to about 46.1 µM), for inactives: at the highest dose activity change, negative = cytotoxicity, actives largely listed as cytotoxic. actives 0.76% (n = 410,000); further: potency means the concentration at half of the fitted maximal effect
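HepG2 CAGA-GFP cells (1000/well, DMEM with 1% FBS) received compound, then TGF-beta at 500 pg/mL final, and were incubated 18 hours at 37 degrees C. Viability was read by CellTiter-Glo luminescence. Media-only wells were set as complete cell-killing and DMSO as no toxicity.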
TGFb CAGA inh = qHTS for Inhibitors of TGF-b: Confirmation of Cherry Picks. HepG2 CAGA-GFP TGF-b reporter, GFP fluorescence, 18 h; cells stimulated with TGF-beta, 500 pg/mL. shares compounds with TGFb SMAD3 inh. actives 63% (n = 1,600). AID 720534, 2013. Potency, µM (top dose mostly 46.1 µM), for the others: at the top dose activity, negative = inhibition, actives largely listed as inhibitors; further: potency means the concentration at half of the fitted maximal effect; on the % scale 0 is the no-effect control and ±100 the full control effect; nearly all actives have a fitted effect of over 65% in size
HepG2 tox-2 = qHTS for Inhibitors of TGF-b: Cytotox Counterscreen for Cherry Picks; shares compounds with TGFb SMAD3 inh; HepG2 CAGA-GFP viability, ATP luminescence, 18 h; cells stimulated with TGF-beta, 500 pg/mL; Potency, µM (highest dose often 46.1 µM), for inactives: at the top dose activity, negative = cytotoxicity, usual class: inhibitors; actives 27% (n = 1,600); AID 720535, 2013; further: potency means the concentration at half of the fitted maximal effect; on the % scale 0 is the no-effect control and ±100 the full control effect; nearly all actives have a fitted effect of over 70% in size
TGFb CCL64 inh = qHTS for Inhibitors of TGF-b: CCL64 Cells Orthogonal Assay for Cherry Picks; Potency, µM (series often up to 46.1 µM), for inactives: at the top dose activity, negative = inhibition, actives largely listed as inhibitors; actives 41% (n = 1,600); CCL64 CAGA-GFP reporter, TGF-b stimulated, GFP fluorescence, 18 h; shares compounds with TGFb SMAD3 inh; AID 720536, 2013; further: potency means the concentration at half of the fitted maximal effect; nearly all actives have a fitted effect of over 65% in size
COP TGFb inh = qHTS for Inhibitors of TGF-b: Hit Validation in HepG2 Cells using COP promoter; shares compounds with TGFb SMAD3 inh; HepG2 COP-GFP TGF-b reporter, GFP fluorescence, 18 h; cells stimulated by added recombinant TGF-beta; Potency, µM (titrated, usually from 46.1 µM), for inactives: top-dose activity, negative = inhibition, hits mostly inhibitors; actives 3% (n = 1,600); AID 720537, 2013; further: potency means the concentration at half of the fitted maximal effect; nearly all actives have a fitted effect of over 70% in size
Active calls of the source: *. A selection: hits, their analogues and other compounds. The true share with any hit is near 4.7%. Unless noted, the call rests on the fitted dose curve; in most records, active means well fitted curve in the direction sought with a large enough effect; inconclusive means small, poorly fitted or top-dose-only effect, or another doubt; inactive means no such curve, though single readings can be large; an effect the other way counts as inactive or inconclusive.

`COc1ccccc1Cc1c(-c2ccco2)nc2ccc(C)cn12` gave TGFb SMAD3 inh 10µM*, ATXN2 expr inh -18.6%, D3 antag -50.5*, DRD3 agonist -12.8, ATXN viability inconclusive, HepG2 tox-1 -17.3%, TGFb CAGA inh 16.4µM*, HepG2 tox-2 inconclusive, TGFb CCL64 inh inconclusive and COP TGFb inh 49.3%.
`COc1ccc(-c2cc3ccccc3oc2=O)cc1NC(=O)c1ccc([N+](=O)[O-])o1` gave TGFb SMAD3 inh 6.31µM*, ATXN2 expr inh 8.6%, D3 antag 3.1, DRD3 agonist 0.5, ATXN viability inconclusive, HepG2 tox-1 -19.3%, TGFb CAGA inh 1.84µM*, HepG2 tox-2 inconclusive, TGFb CCL64 inh -27.2% and COP TGFb inh -1.7%.
Fc1ccccc1N1CCN(Cc2nnc(-c3ccc4c(c3)OCO4)o2)CC1 was read as TGFb SMAD3 inh -7.7%, ATXN2 expr inh 8.3%, DRD3 agonist 13.6, ATXN viability inactive and HepG2 tox-1 0.3%.
`Cc1ccc(Nc2c(-c3ccc(N4CCOCC4)cc3)nc3c(C)cccn23)cc1` gave TGFb SMAD3 inh -2.6%, ATXN2 expr inh -10.2%, DRD3 agonist 3.9, ATXN viability inactive and HepG2 tox-1 -14.6%.
`O=C1NC(Cc2ccc(O)cc2)c2nc3ccc(Cl)cc3c(=O)n2-c2cc3ccccc3cc21` (centres undefined) gave TGFb SMAD3 inh 7.94µM*, ATXN2 expr inh inconclusive, D3 antag -19.8, DRD3 agonist -7.7, ATXN viability inconclusive, HepG2 tox-1 12.7%, TGFb CAGA inh 8.2µM*, HepG2 tox-2 inconclusive, TGFb CCL64 inh 5.8µM* and COP TGFb inh 45.3%.
For O=C(Nc1c(C(=O)c2ccc(Cl)cc2)oc2ccccc12)c1cc(=O)c2ccccc2o1 the results were TGFb SMAD3 inh 0.6%, ATXN2 expr inh 4.7%, DRD3 agonist -3.6, ATXN viability inactive and HepG2 tox-1 3.7%.
`O=C(C[n+]1csc2ccccc21)c1cccc([N+](=O)[O-])c1` gave TGFb SMAD3 inh -27.9% and HepG2 tox-1 -5.2%.
For CCN(c1ccccc1)S(=O)(=O)c1cc(C(=O)Nc2cccc(Cl)c2)ccc1F the results were TGFb SMAD3 inh 10µM*, ATXN2 expr inh -38.0%, D3 antag -14.4, DRD3 agonist -2.7, ATXN viability inconclusive, HepG2 tox-1 -24.9%, TGFb CAGA inh 9.2µM*, HepG2 tox-2 inconclusive, TGFb CCL64 inh 14.6µM* and COP TGFb inh 57.9%.
Screening OCC1(Cc2cccc(C(F)(F)F)c2)CCN(Cc2cc(F)cc(F)c2)CC1 returned TGFb SMAD3 inh inconclusive, ATXN2 expr inh inconclusive, D3 antag 6.0, DRD3 agonist -9.9, ATXN viability inconclusive and HepG2 tox-1 -45.9%.
For C=C(C)C1CC=C(CN2CC(C)OC(C)C2)CC1 (centres undefined) the results were TGFb SMAD3 inh -2.9%, ATXN2 expr inh 2.7%, D3 antag 0.0, DRD3 agonist -9.9, ATXN viability inactive and HepG2 tox-1 -17.7%.
`CCSCCc1nnc(NC(=O)Nc2cccc(C(F)(F)F)c2)s1` gave TGFb SMAD3 inh 4.47µM*, ATXN2 expr inh inconclusive, D3 antag 20.9, DRD3 agonist 8.2, ATXN viability inactive, HepG2 tox-1 -35.2%, TGFb CAGA inh 5.17µM*, HepG2 tox-2 inconclusive, TGFb CCL64 inh 7.31µM* and COP TGFb inh 104.1%.
For CC1=C(C(=O)N(C(C)C)C(C)C)CC(CC(=O)NC(c2ccccc2)c2ccccc2)C(=O)N1Cc1ccc(C(C)(C)C)cc1 (centres undefined) the results were TGFb SMAD3 inh 17.8µM*, ATXN2 expr inh inconclusive, D3 antag -20.7, DRD3 agonist -4.2, ATXN viability inactive, HepG2 tox-1 1.6%, TGFb CAGA inh 9.2µM*, HepG2 tox-2 -27.2%, TGFb CCL64 inh inconclusive and COP TGFb inh 9.0%.
For O=C(CBr)N1CCc2ccccc2C(c2ccccc2)C1 (centres undefined) the results were TGFb SMAD3 inh inconclusive, ATXN2 expr inh 5.8%, D3 antag 5.8, DRD3 agonist -6.9, ATXN viability inactive and HepG2 tox-1 inactive.
Screening O=C(O)c1ccccc1S(=O)(=O)NCC(O)COC1CCCCC1 (centres undefined) returned TGFb SMAD3 inh -4.2%, ATXN2 expr inh 4.4%, D3 antag -5.2, DRD3 agonist 20.8, ATXN viability inactive and HepG2 tox-1 5.6%.
CCn1c(CCCOc2ccc(Cl)cc2Cl)nnc1SCC(=O)Nc1cc(F)ccc1C was read as TGFb SMAD3 inh 12.6µM*, ATXN2 expr inh 0.8%, D3 antag 34.3, DRD3 agonist 14.3, ATXN viability inactive, HepG2 tox-1 4.1%, TGFb CAGA inh 13µM*, HepG2 tox-2 inconclusive, TGFb CCL64 inh -16.4% and COP TGFb inh -8.8%.
For O=C(NCC1CCN(Cc2ccc(Cl)cc2)CC1)C1CCCN(c2ncnc3c2nc2n3CCCCC2)C1 (centres undefined) the results were TGFb SMAD3 inh -23.0%, D3 antag -26.4, DRD3 agonist -1.8, ATXN viability inconclusive and HepG2 tox-1 -20.7%.
